Measurements as given in PubChem BioAssay (NCI).
The panel holds about 83,000 compounds, 20% with a hit somewhere; the sample as a whole holds those more often.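 Percent growth is the endpoint: 0 to 100 indicates growth inhibition (40 means 60% inhibition), 0 means no net growth, and negative values indicate cell death.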 Activity calls are given as the source filed them. The calls were made as follows: active = growth percent below 10; inactive = the rest.

test system: NCI-H322M lung; test: NCI-60 one-dose screen, 48 h (100 = growth as untreated, 0 = no growth, -100 = all killed); details: 10 µM unless noted

SMILES	growth
NC(N)=N/N=C(/c1ccccc1)c1ccc(Cl)cc1	57.7% (inactive)
O=C(Nc1nc(-c2ccc(Cl)cc2)cs1)c1cc(O)c(O)c(O)c1	60.8% (inactive)
CC(=O)Oc1ccc(C2OC(c3ccc4ccccc4c3OC(C)=O)=NN2C(C)=O)c(OC(C)=O)c1 (stereo unspecified)	24.4% (inactive)
Fc1ccc(-c2nnc(-c3c(-c4ccc(F)cc4)nc4ncccn34)o2)cc1	105% (inactive)
COc1ccc(/C=C(\C#N)c2ccccc2)cc1	97.5% (inactive)
C=C(C)[C@H]1CC/C(C)=C/CC[C@]2(C)O[C@H]2CC/C(C=O)=C\C1O (stereo partly specified)	111% (inactive)
O=c1ccn(C2OC(CO)C(O)C2F)c(=O)[nH]1 (stereo unspecified)	117% (inactive)
COc1cccc(-c2nnc(N)o2)c1	99.5% (inactive)
O=c1cc(-c2cccnc2)oc2c1ccc1ccccc12	117% (inactive)
COc1ccc(-c2cn(-c3ccccc3)c(-c3ccccc3)n2)cc1OC	88.4% (inactive)
COc1cc(Oc2cc(-c3cccnc3)ccc2NC(=O)Nc2ccc(F)cc2F)cc(OC)c1OC	112% (inactive)
ClC1=C(Cl)C(Cl)=C(Cl)C1=C/C=C/c1ccccc1	-27.8% (active)
CNc1ccc(CSc2ccc(Cl)cc2)cc1	123% (inactive)
C/C(=C\CCc1ccoc1)CC/C=C(\C)CCCN1CCC(CO)CC1	74.9% (inactive)
Oc1ccc(Cc2ccc(O)c(C3CC(c4ccc(Cl)cc4)=NN3)c2)cc1C1CC(c2ccc(Cl)cc2)=NN1 (stereo unspecified)	7.95% (active)
CSc1nc2c(c(=O)n1C)C(c1ccccc1)C1=C(N2)/C(=C/c2ccccc2)CCC1 (stereo unspecified)	86% (inactive)
